# FUS suppressor = suppressors of FUS proteinopathy in yeast; S. cerevisiae FUS-expressing, growth rescue, OD600, 24 h; 390,000 compounds, 0.24% hits; Potency, µM (doses to about 76.6 µM), actives largely listed as activators;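 also: plate controls were DMSO vehicle for no effect and reference control for full effect; nearly all actives have a fitted effect of over 55% in size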
#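 Restored growth of FUS-toxic S. cerevisiae, read as 600 nm absorbance after 24 h at 30C in galactose medium (starting OD 0.005). Controls CP55940 and DMSO.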
# aSyn yeast inh = inhibitors of alpha-synuclein toxicity in yeast | Yeast expressing alpha-synuclein, growth rescue, BacTiter-Glo, 24 h | Potency, µM (top dose mostly 46.1 µM), for inactives: at the highest dose growth rescue (activation), hits mostly activators | 370,000 compounds, 0.14% hits; also: % of control where 0% means no effect; nearly all actives have a fitted effect of over 65% in size
#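 Readout is rescue of growth in alpha-synuclein-expressing yeast, so inhibitors of toxicity appear as activators. Growth after 24 hr at 30 deg C in galactose medium is quantified by luminescence.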
# TDP43 rescue = rescues yeast growth from TDP-43 toxicity | AID 652104 | 410,000 compounds, 1.8% hits | TDP-43 expressing yeast growth rescue, BacTiter-Glo, 24 h | Potency, µM (top dose mostly 46.1 µM), without a hit: top-dose growth rescue (activation), usual class: activators; also: % of control where 0% means no effect; nearly all actives have a fitted effect of over 50% in size
#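 Readout is BacTiter-Glo luminescence of cell growth, so inhibitors register as activators. TDP-43-expressing yeast at OD600=0.02 in galactose medium, after raffinose pregrowth to mid-log, were incubated with compound for 24 hr at 30 deg C.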
# Abeta yeast res = A-beta toxicity reversal in yeast | yeast expressing A-beta42, growth rescue, OD600, 48 h; response scale: 0% DMSO, 100% iron-clioquinol control | Potency, µM (highest dose often 46.1 µM), hits mostly activators | 410,000 compounds, 0.063% hits; also: nearly all actives have a fitted effect of over 55% in size
#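 Yeast A-beta toxicity model in growth medium with pinned compounds, 48 h at 30 C; growth read as absorbance at 600 nm. Normalized to FeCl3/clioquinol equimolar mix (positive) and DMSO (negative).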
# An asterisk follows results filed as active; i = inactive; u = inconclusive; x = no result given; [ ] = another dose, or the depositor's remark. Hits are enriched below; roughly 2.1% of the tested compounds scored in any of these assays. Calls follow the shape of the dose curve; as a rule, active = well fitted curve in the direction sought with a large enough effect; inconclusive = small, poorly fitted or top-dose-only effect, or another doubt; inactive = no such curve, though single readings can be large; an effect the other way counts as inactive or inconclusive. Potency is read from the fitted curve at half-maximal effect.
SMILES,FUS suppressor,aSyn yeast inh,TDP43 rescue,Abeta yeast res
CC1CCN(c2c([N+](=O)[O-])nn(-c3ccc4c(c3)OCCO4)[n+]2[O-])CC1,u,15%,13µM*,i
O=C(c1ccc2ccccc2n1)N1CCN(S(=O)(=O)c2ccc(Cl)cc2)CC1,i,13%,25µM*,i
Cc1ccc([N+](=O)[O-])cc1-c1[nH]c(-c2ccc(O)c(O)c2)nc1-c1ccccc1,20µM*,0%,17%,i
Cc1cc(C)cc(OCC(=O)N2CCC(c3nc4ccccc4o3)CC2)c1,i,x,22µM*,i
C=C1C=C(C(F)F)n2ncc(C(=O)NCc3ccc(Cl)cc3Cl)c2N1,x,8%,x,x
Cc1cccc(C(=O)NC(=S)NNC(=O)c2ccc(Cl)cc2)c1,x,u,u,3.2µM*
CCCc1cc(-c2nc(N)ncc2-c2csc(C)n2)c(O)cc1OC,i,1%,13µM*,i
CCn1nc(C(=O)Nc2cccc3ccccc23)c(Cl)c1Cl,i,-4%,16µM*,i
CCc1ccc(S(=O)(=O)c2nnn(-c3cccc(C)c3)c2N)cc1,i,x,22µM*,i
Cc1cccc(NC(=O)CSc2cn(CC(=O)N3CCOCC3)c3ccccc23)c1C,i,x,22%,i
Cc1ccc(-c2ccnc3nc(-n4cccc4)nn23)o1,i,-3%,35µM*,i
CC(C)(C)c1ccc(OCCn2c(CCNC(=O)C3CCCCC3)nc3ccccc32)cc1,x,-40%,x,x
CC(C)c1nnc(NC(=O)c2nc(S(=O)(=O)Cc3ccccc3F)ncc2Cl)s1,i,5%,28µM*,i
C=Cc1ccc(Cn2nc(-c3ccccc3)ccc2=O)cc1,u,u,11µM*,i
COc1ccc(-c2cc(C)no2)cc1S(=O)(=O)Nc1c(C)cc(C)cc1C,u,x,u,i
Nc1ccc(/C=C/c2ccnc3ccccc23)cc1,x,-1%,x,x
Cc1ccc(S(=O)(=O)N2CCN(c3nc(-n4cncn4)nc4ccccc34)CC2)cc1,x,4%,x,x
O=C1N[C@@H](Cc2ccccc2)COC(=O)[C@H](Cc2ccc(F)cc2)CC/C=C/C[C@H]1CC(=O)N(CCO)Cc1ccccc1,22µM*,-1%,29%,i
COc1ccc(C=O)cc1COc1ccc(F)cc1F,i,-10%,25%,i
COc1ccc(NC(=O)/C(Cl)=C(/Cl)S(=O)Cc2ccccc2)cn1 (stereo unspecified),x,-80%,3.5µM*,i
Cc1nn(Cc2cccc(C(=O)Nc3ccn(Cc4c(F)c(F)cc(F)c4F)n3)c2)c(C)c1[N+](=O)[O-],i,-2%,0%,i
O=C(NNC(=O)c1ccccc1F)c1ccc(-c2ccccc2Cl)o1,i,0%,22µM*,i
CC(c1ccccc1)N1CC[C@H]2C=CC[C@@H](C(=O)Nc3ccc(F)c(F)c3)[C@H]2C1=O (stereo partly specified),i,x,x,x
NCCCN(Cc1ccc(Cl)c(Cl)c1)c1ccccn1,x,-1%,x,x
O=C(Nc1nccs1)c1ccc(COc2ccccc2Cl)o1,i,-3%,7.1µM*,i
SMILES,FUS suppressor,aSyn yeast inh,TDP43 rescue,Abeta yeast res
Cc1cccc([C@@H]2[C@@H]3C(=O)N(Cc4ccccc4)C(=O)[C@@H]3[C@]3(Cc4ccccc4)C(=O)N(c4cccc(F)c4)C(=O)N23)c1,i,-2%,-8%,i
COc1ccccc1C(=O)NS(=O)(=O)c1ccc(C)cc1,i,u,18µM*,i
COc1ccccc1-c1nn(CCC(=O)Nc2ccc(C)cc2)c2nc(C)cc(C)c12,i,u,35µM*,i
COc1ccc(OC)c(S(=O)(=O)n2nnc3ccccc32)c1,x,-13%,u,i
COc1ccc(S(=O)(=O)Nc2ccc3c(c2)N(C(C)=O)CCC3)cc1F,i,x,0%,i
Cc1ccccc1NC1=C(Cl)C(=O)OC1OC(=O)c1ccccc1C (stereo unspecified),i,6%,20µM*,i
Brc1ccc(C=C2C=c3ccccc3=C2)cc1,x,19%,x,x
O=C(O)c1ccc(/C=C2\COc3ccccc3C2=O)cc1,i,u,11µM*,i
COc1ccccc1OCCCn1cc(C#N)c2ccccc21,i,1%,35µM*,i
COc1ccc(NC(=O)C2Cc3c(-c4ccc(Cl)cc4)ccnc3O2)cn1 (stereo unspecified),i,14%,35µM*,i
O=[N+]([O-])c1ccc(CSc2nnc(Cc3ccccc3)o2)cc1,i,13%,u,i
Cc1nc(-c2ccccn2)nc(SCC(=O)N2CCOCC2)c1Cl,i,-1%,13%,i
COc1ccc(OCc2cc(=O)c3ccc4c(c3o2)C=CC(C)(C)O4)cc1OC,i,-3%,35µM*,i
Fc1ccc(Nc2nnc(C(F)(F)F)s2)cc1,i,-7%,13µM*,i
O=C(Nc1nc(-c2ccc(Cl)cc2)cs1)C1=COCCO1,i,-9%,u,i
CCN(C(=O)C1CCN(c2nc(-c3ccc(OC)cc3)no2)CC1)c1ccccc1,u,9%,u,i
COc1ccc(C(C)(NC(C)=O)c2nc(-c3ccc(F)c(Cl)c3)cs2)cc1 (stereo unspecified),u,7%,35µM*,i
COc1cc(CNn2c(C)n[nH]c2=S)cc(Br)c1OCc1ccc(F)cc1,i,3%,35µM*,i
O=C(C[N+]1(CCO)CCOCC1)c1cccc2ccccc12,x,-8%,x,x
CCCCOc1ccc(CNC(=O)CN2CCSc3ccccc32)cc1,u,u,35µM*,u
Cc1c2cnn(CC(=O)NCc3ccc(F)cc3)c(=O)c2c(C)n1Cc1cccc(Cl)c1,i,x,21%,i
CCC(=O)N1CCN(c2ccc(Cl)cc2NC(=O)c2ccc3c(c2)OCCO3)CC1,u,1%,25µM*,i
COc1ccc(NC(=O)Nc2cccc3c2O[C@H](CN(C)C(=O)Nc2ccc(OC)cc2)[C@@H](C)CN([C@H](C)CO)C3=O)cc1,32µM*,1%,3%,i
COc1ccccc1/C=C1/C(=O)ON=C1C,i,-9%,14µM*,i
O=C(CN1CCSc2ccccc21)N1CCN(c2ccc(F)cc2)CC1,i,4%,22%,i
SMILES,FUS suppressor,aSyn yeast inh,TDP43 rescue,Abeta yeast res
Cc1ccc(S(=O)(=O)NC(=O)c2ccccc2F)cc1,i,16%,u,i
O=C(Nc1ccc(Cl)cc1Cl)O[C@@H]1CC[C@@]23CCCN2C(=O)CCC[C@H]3C1,i,x,x,x
CCCN1CNc2c(c(=O)[nH]c(=S)n2CCc2cccc(OC)c2OC)C1,x,2%,x,x
COc1ccc(NC(=O)c2nc(SC)ncc2Cl)cc1,i,1%,20µM*,i
Cc1ccc([C@@H]2CC=C(C(=O)O)[C@H](c3ccc(Br)cc3)N2S(=O)(=O)c2ccc(C)cc2)cc1,i,-1%,u,i
c1nc(N2CCC3(CC2)OCCO3)c2c3c(sc2n1)CCCC3,i,6%,22µM*,i
O=C(CSc1nnc(-c2ccco2)o1)c1ccccc1Cl,22µM*,-4%,u,i
O/N=C(/C[n+]1cccc(Br)c1)c1ccc2ccccc2c1,x,0%,x,x
COc1ccc(-c2cc(C(F)(F)F)nc(-n3cc(Cl)cn3)n2)cc1,u,-4%,11µM*,i
CCOC(=O)[C@]12CCCC=C1N(Cc1ccc(OC)cc1)C(=O)[C@@H]2CC(=O)N1CCCC1,i,x,x,x
Cc1ccc2c(c1)-c1c(cnn1CC(=O)N1CCN(c3cc(C)ccc3C)CC1)CO2,i,x,35µM*,i
